According to PubChem BioAssay AID1159580 (chemical genetic matrix, 2015):
Where “and” joins values, the source holds several entries; their conditions need not be identical. Identical values can stand only once. Out of some 5,500 compounds screened, about 2,000 (36%) were called active. Another 18% or so got no clear call; they are omitted. Rule as the data show it: active = normalized growth mostly below about 0.91 (no sharp cut-off); inconclusive = no clear call, values can overlap the other calls; inactive = mostly above about 0.92. Some of the results follow.

Assay: chemical genetic growth profiling, strain panel (AID 1159580);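 also: tested at 20 µM; growth read once vehicle control cultures reached saturation at 30 °C; 1 = growth at the plate median or of vehicle wells; lower values mean less growth of the strain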
Details: growth OD

Measured: normalized growth

CC(NC(C)(C)C)C(=O)c1cccc(Cl)c1 (stereo unspecified)
inactive: S. cerevisiae deletion strains, locus YJR075W, strain HOC1, hits give low values 1.02 | S. cerevisiae deletion strains, locus YKL009W, strain mrt4, hits give low values 0.977 | S. cerevisiae deletion strains, locus YKL068W, hits give low values 1.02 | S. cerevisiae deletion strains, locus YKL085W, strain MDH1 (second series), hits give low values 1.02 | S. cerevisiae deletion strains, locus YKL085W, strain MDH1, hits give low values 1.02 | S. cerevisiae deletion strains, locus YKL160W, strain elf1, hits give low values 0.996 | S. cerevisiae deletion strains, locus YKL190W, strain CNB1, hits give low values 1.01 | S. cerevisiae deletion strains, locus YKR001C, strain vps1, hits give low values 1.02 | S. cerevisiae deletion strains, locus YKR026C, strain gcn3, hits give low values 0.995 | S. cerevisiae deletion strains, locus YKR091W, strain srl3, hits give low values 0.998 | S. cerevisiae deletion strains, locus YLL001W, strain dnm1, hits give low values 0.993 | S. cerevisiae deletion strains, locus YLL026W, hits give low values 1 | S. cerevisiae deletion strains, locus YLL041C, strain sdh2, hits give low values 1 | S. cerevisiae deletion strains, locus YLR027C, strain aat2, hits give low values 1 | S. cerevisiae deletion strains, locus YLR039C, strain RIC1, hits give low values 1.03 | S. cerevisiae deletion strains, locus YLR058C, strain SHM2, hits give low values 1.01 | S. cerevisiae deletion strains, locus YLR102C, strain apc9, hits give low values 1.03 | S. cerevisiae deletion strains, locus YLR113W, strain HOG1, hits give low values 0.986 | S. cerevisiae deletion strains, locus YLR221C, strain rsa3, hits give low values 1.01 | S. cerevisiae deletion strains, locus YLR258W, strain gsy2, hits give low values 0.996 | S. cerevisiae deletion strains, locus YLR262C, strain YPT6 (second series), hits give low values 0.977 | S. cerevisiae deletion strains, locus YLR262C, strain YPT6, hits give low values 1.05 | S. cerevisiae deletion strains, locus YLR268W, strain sec22, hits give low values 1.03 | S. cerevisiae deletion strains, locus YLR320W, strain mms22, hits give low values 0.985 | S. cerevisiae deletion strains, locus YLR330W, strain CHS5, hits give low values 1.01 | S. cerevisiae deletion strains, locus YLR342W, strain FKS1 (second series), hits give low values 0.98 | S. cerevisiae deletion strains, locus YLR342W, strain FKS1, hits give low values 0.997 | S. cerevisiae deletion strains, locus YLR357W, strain rsc2, hits give low values 0.983 | S. cerevisiae deletion strains, locus YLR370C, strain arc18, hits give low values 1 | S. cerevisiae deletion strains, locus YLR371W, strain rom2, hits give low values 1.04 | S. cerevisiae deletion strains, locus YLR384C, strain iki3, hits give low values 0.993 | S. cerevisiae deletion strains, locus YLR418C, strain cdc73, hits give low values 1.03 | S. cerevisiae deletion strains, locus YML016C, strain PPZ1, hits give low values 1.01 | S. cerevisiae deletion strains, locus YML032C, strain rad52, hits give low values 1.03 | S. cerevisiae deletion strains, locus YML120C, strain ndi1, hits give low values 1.01 | S. cerevisiae deletion strains, locus YML124C, strain tub3, hits give low values 1.04 | S. cerevisiae deletion strains, locus YMR058W, strain fet3, hits give low values 0.997 | S. cerevisiae deletion strains, locus YMR078C, strain ctf18, hits give low values 1.04 | S. cerevisiae deletion strains, locus YMR125W, strain sto1, hits give low values 0.999 | S. cerevisiae deletion strains, locus YMR129W, hits give low values 1 | S. cerevisiae deletion strains, locus YMR205C, strain PFK2, hits give low values 0.982 | S. cerevisiae deletion strains, locus YMR223W, strain ubp8, hits give low values 1.01 | S. cerevisiae deletion strains, locus YMR231W, strain pep5, hits give low values 0.997 | S. cerevisiae deletion strains, locus YMR263W, strain SAP30, hits give low values 1.01 | S. cerevisiae deletion strains, locus YMR307W, strain GAS1, hits give low values 1 | S. cerevisiae deletion strains, locus YNL067W, strain RPL9B, hits give low values 1.01 | S. cerevisiae deletion strains, locus YNL071W, strain lat1, hits give low values 1.01 | S. cerevisiae deletion strains, locus YNL128W, strain TEP1, hits give low values 1.02 and 0.978 | S. cerevisiae deletion strains, locus YNL153C, strain GIM3, hits give low values 1.01 | S. cerevisiae deletion strains, locus YNL175C, strain NOP13, hits give low values 0.99 | S. cerevisiae deletion strains, locus YNL183C, strain NPR1, hits give low values 0.965 | S. cerevisiae deletion strains, locus YNL197C, strain WHI3, hits give low values 1.02 | S. cerevisiae deletion strains, locus YNL209W, strain ssb2, hits give low values 1.01 | S. cerevisiae deletion strains, locus YNL224C, strain SQS1, hits give low values 0.999 | S. cerevisiae deletion strains, locus YNL233W, strain BNI4, hits give low values 0.999 | S. cerevisiae deletion strains, locus YNL248C, strain rpa49, hits give low values 0.992 | S. cerevisiae deletion strains, locus YNL250W, strain rad50, hits give low values 1.04 | S. cerevisiae deletion strains, locus YNL271C, strain bni1, hits give low values 1.03 | S. cerevisiae deletion strains, locus YNL298W, strain CLA4, hits give low values 1 | S. cerevisiae deletion strains, locus YNL307C, strain MCK1, hits give low values 1.03 | S. cerevisiae deletion strains, locus YNL322C, strain KRE1 (second series), hits give low values 0.995 | S. cerevisiae deletion strains, locus YNL322C, strain KRE1, hits give low values 1.01 | S. cerevisiae deletion strains, locus YNR049C, strain mso1, hits give low values 1.01 | S. cerevisiae deletion strains, locus YNR052C, strain pop2, hits give low values 1.01 | S. cerevisiae deletion strains, locus YOL006C, strain TOP1, hits give low values 1.05 | S. cerevisiae deletion strains, locus YOL012C, strain htz1 1.05 | S. cerevisiae deletion strains, locus YOL147C, strain pex11, hits give low values 1.04 | S. cerevisiae deletion strains, locus YOR001W, strain rrp6, hits give low values 1 | S. cerevisiae deletion strains, locus YOR061W, strain CKA2, hits give low values 1.02 | S. cerevisiae deletion strains, locus YOR069W, strain VPS5, hits give low values 1.01 | S. cerevisiae deletion strains, locus YOR070C, strain gyp1, hits give low values 1 | S. cerevisiae deletion strains, locus YOR080W, strain dia2, hits give low values 0.996 | S. cerevisiae deletion strains, locus YOR083W, strain WHI5 (second series), hits give low values 1.01 | S. cerevisiae deletion strains, locus YOR083W, strain WHI5, hits give low values 0.996 | S. cerevisiae deletion strains, locus YOR106W, strain vam3, hits give low values 0.989 | S. cerevisiae deletion strains, locus YOR136W, strain idh2, hits give low values 1.03 | S. cerevisiae deletion strains, locus YOR144C, strain elg1, hits give low values 1.03 | S. cerevisiae deletion strains, locus YOR184W, strain ser1, hits give low values 1.06 | S. cerevisiae deletion strains, locus YOR231W, strain MKK1, hits give low values 1 | S. cerevisiae deletion strains, locus YOR265W, strain rbl2, hits give low values 0.994 | S. cerevisiae deletion strains, locus YOR270C, strain vph1, hits give low values 0.995 | S. cerevisiae deletion strains, locus YOR290C, strain snf2, hits give low values 1.02 | S. cerevisiae deletion strains, locus YOR316C, strain cot1, hits give low values 1.03 | S. cerevisiae deletion strains, locus YPL051W, strain arl3, hits give low values 1 | S. cerevisiae deletion strains, locus YPL055C, strain LGE1, hits give low values 1.02 and 0.98 | S. cerevisiae deletion strains, locus YPL078C, strain atp4, hits give low values 0.998 | S. cerevisiae deletion strains, locus YPL106C, strain sse1, hits give low values 0.976 | S. cerevisiae deletion strains, locus YPL240C, strain hsp82, hits give low values 1 | S. cerevisiae deletion strains, locus YPL241C, strain CIN2, hits give low values 1.01 and 0.988 | S. cerevisiae deletion strains, locus YPL256C, strain CLN2, hits give low values 1.03 | S. cerevisiae deletion strains, locus YPR119W, strain clb2, hits give low values 1.04 | S. cerevisiae deletion strains, locus YPR141C, strain kar3, hits give low values 1.02 | S. cerevisiae deletion strains, locus YPR163C, strain tif3, hits give low values 1.04 | S. cerevisiae deletion strains, locus YPR167C, strain met16, hits give low values 1.03 | S. cerevisiae deletion strains, strain wtn01, hits give low values 1.03 | S. cerevisiae strains, strain wild type, hits give low values 1
